# In PubChem BioAssay (NCI):
# This is part of a sample that, as a whole, favours compounds with a hit. Of some 83,000 tested, about 20% had one in any assay.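 In brief: 96-well plates, 48 h treatment, single concentration, percent growth endpoint.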 Activity calls are given as the source filed them. How the source made its calls: active means growth percent below 10; inactive means the rest.
# System: HL-60(TB) leukemia
# Test: NCI-60 one-dose screen, 48 h (100 = growth as untreated, 0 = no growth, -100 = all killed)
# Settings: 10 µM unless noted
row,Compound,growth
1,NS(=O)(=O)c1ccc(Nc2nc(N/N=C/C=C/c3ccccc3)nc(Nc3ccccc3)n2)cc1,38.6% (inactive)
2,O=C1/C(=C/c2cc(F)cc(F)c2)Cc2cc3c(cc21)OCO3,3.69% (active)
3,COc1ccc(Cc2nn(CC(=O)N/N=C/c3ccc(Cl)cc3)c(=O)c3c(C)noc23)cc1,101% (inactive)
4,O=C(O)c1ccc(-n2cc(CNc3cc(F)c(F)c(F)c3)c(-c3ccc(F)cc3)n2)cc1,103% (inactive)
5,Cc1cc2ncc(-c3cc4ccccc4c(N4CCN(C)CC4)n3)nc2cc1C,-31.9% (active)
6,O=S(=O)(NCCCNc1nccc(-c2[nH]c(-c3ccccc3)nc2-c2ccc(Cl)c(O)c2)n1)c1ccc(Br)cc1,13.1% (inactive)
7,CSc1ccc(/C(=N/N=C(N)N)c2ccc(F)cc2)cc1,-31.7% (active)
8,CC(=O)N1N=C(c2cccc(-n3cccc3)c2)CC1c1cccc(F)c1 (stereo not drawn),108% (inactive)
9,N#Cc1c(NC(=O)c2cccc(C(F)(F)F)c2F)sc2c1CCC(=O)C2,-17.4% (active)
10,NS(=O)(=O)c1cccc(Nc2nc(SCC(=O)c3ccc([N+](=O)[O-])cc3)nc3ccccc23)c1,0.866% (active)
11,O=C1[C@@H]2Cc3c([nH]c4ccccc34)[C@@H](c3ccc(Cl)cc3)N2C(=O)CN1C1CCN(Cc2ccccc2)CC1,-9.39% (active)
12,Cc1ccc(C(=O)Nc2cccc(C(F)(F)F)c2)cc1Nc1nc(-c2cnccn2)nc2c1cnn2C,22% (inactive)
13,C#Cc1nc(C2=C(C)C(OC(C)=O)/C(=N/OC(C)=O)C2)cs1 (stereo not drawn),-43.9% (active)
